Source: PubChem BioAssay
Many of the other results were omitted from the sample, so hits are more common in it than they were.
Tgondii IFNg = T. gondii growth inhibition under IFN-gamma. Toxoplasma gondii growth in IFN-gamma-treated host cells; hits give low values. activity change, negative = inhibition, % (concentration not given with the values). 3.8% of 69,000 active. AID 1259416; in the data active = activity change below about -70%, passing the limit was not always enough;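 also: host cells are HeLa cells infected with Toxoplasma gondii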
Starred values were filed as active, the others as inactive; i = inactive; ! = a repeat was not active.

SMILES	Tgondii IFNg
CC(=O)N1CCOC(Cc2cccc(C(F)(F)F)c2)C1 (stereo not drawn)	-3
CCN1C(=O)CCc2cc(NS(=O)(=O)c3ccc(C)c(F)c3)ccc21	-72*
COC(=O)C1=C(C)NC(C)=C(C(=O)OCCCN2CCC(c3ccccc3)(c3ccccc3)CC2)[C@H]1c1cccc([N+](=O)[O-])c1	-71*!
COc1ccc(C(C)NC(=O)C(C)Cn2nc(C)nc2C)c2ccccc12 (stereo not drawn)	36
CCc1ccc(CN(Cc2ccncc2)Cc2ccc(F)cc2)nc1	0
CSc1ccc2c(c1)C(N1CCN(C)CC1)Cc1ccccc1S2 (stereo not drawn)	-77*
COc1ccc(-c2nc(C)c(CCNC(=O)C(=O)Nc3c(C)cccc3C)s2)cc1OC	-15
CCS(=O)(=O)Nc1ccc(C(=O)NCc2cnn3ccccc23)cc1	8
Cc1ccsc1C(=O)N1CCC(N(C)C)CC1C(=O)O (stereo not drawn)	1
COc1ccc(S(=O)(=O)Nc2ccc3c(c2)C(=O)N([C@H](C)CO)C[C@H](C)[C@H](CN(C)Cc2ccc(C(F)(F)F)cc2)OCCCC[C@H](C)O3)cc1	-111*
O=C(NC1CCOCC1)c1ccc(-c2cc(-c3cn[nH]c3-c3ccccn3)ccn2)cc1	-37
C[C@H](CO)N1C[C@H](C)[C@H](CN(C)C(=O)C2CCCCC2)OCCCC[C@H](C)Oc2ccc(NS(=O)(=O)c3ccccc3)cc2C1=O	-102*
CN1CCN(C2=Nc3cc(F)ccc3Cc3ccccc32)CC1	3
Cc1cc(C(F)(F)F)nn1CC(=O)N1CCCC1c1cccc(F)c1 (stereo not drawn)	31
Cc1c(NC(=O)c2ncoc2-c2ccc(F)cc2)c(=O)n(-c2ccccc2)n1C	-32
CCOc1ccc(C(=O)NCCc2sc(-c3cccc(F)c3)nc2C)cc1	-42
O=C(Nc1ccnn1C1CCN(c2ncccc2Cl)CC1)c1cccnc1	11
CCOc1cc(C(=O)Nc2ccc3c(c2)CCC(=O)N3)cc(OCC)c1OCC	9
COc1ccc(S(=O)(=O)N(C)C[C@H]2Oc3c(NC(=O)c4nc5ccccc5s4)cccc3C(=O)N([C@@H](C)CO)C[C@H]2C)cc1	-82*
COCCN(Cc1nccs1)C(=O)c1cc(C)nc2ccc(C)cc12	16
CN(C)CC1CN(Cc2cnn(C)c2)Cc2nccn2C1 (stereo not drawn)	-27
Cc1nc(-c2cn(C(C)C)c3ncccc23)sc1C(=O)N1CCCCC1C (stereo not drawn)	-106*
COc1ccc(C(=O)N2CCc3c([nH]c4ccccc34)C2c2cccnc2)cc1OC (stereo not drawn)	70
Cc1nc(-c2cc(NCc3ccccn3)nc3[nH]ccc23)cc(C(C)C)n1	125
O=C(O)Cc1ccc(F)c(-c2cccc3ccnn23)c1	2
SMILES	Tgondii IFNg
CCc1nc(OCC(=O)Nc2ccc(Cl)cc2C(F)(F)F)c2ccccc2n1	-50
COc1cc(CCC(=O)N2CCC3(CC2)Nc2ccccc2-n2cccc23)cc(OC)c1OC	-20
CCc1csc(CNC2CCN(CC(C)C)CC2)n1	0
CCCCOc1ccc(C(=O)NCCc2csc(-c3cccc(F)c3)n2)cc1	-81*
CC(=O)Nc1ncc(S(=O)(=O)N2CCCC(c3cc4ncccc4[nH]3)C2)s1 (stereo not drawn)	-1
O=C1NCCN(C(=O)CCC2CCCC2)C1CCO (stereo not drawn)	7
Cc1ccc(CS(=O)(=O)N2CCNC(C(=O)O)C2)cc1 (stereo not drawn)	-4
COc1ccc(OCC(=O)NCCc2csc(-c3ccc(F)cc3)n2)cc1	51
Cc1ccc(-c2cnc3ccccc3n2)cc1NC(=O)CN1CC(C)OC(C)C1 (stereo not drawn)	-20
COc1ccc(OC)c(CNC(=O)c2nc(Nc3cccc(C)c3)c3ccccc3n2)c1	-74*
O=C(c1cccs1)N1CCC[C@@H]1Cn1nnn(-c2cccs2)c1=O	-23
Cn1c(=O)c(C(=O)N2C[C@@H]3[C@@H]4CC[C@@H](C4)[C@@H]3C2)nc2ccccc21	21
COc1ccc2cc1Oc1ccc(cc1)C[C@H]1c3cc(c(OC)cc3CCN1C)Oc1c(OC)c(OC)cc3c1[C@H](C2)N(C)CC3	-71*!
Cc1ccc(N2CCC3(CC(=O)N(c4ccc(F)c(F)c4)C3)C2)nn1 (stereo not drawn)	65
COc1ccc(Cn2nnnc2CN2CCn3cc(C(F)(F)F)nc3C2)cc1	-39
O=C(c1cncc(F)c1)N1CCC2(CC(Nc3ncccn3)C2)C1 (stereo not drawn)	1
O=C(Nc1cccc2ccccc12)N1CCCCC1CCN1CCOCC1 (stereo not drawn)	21
O=C1NN(C(=O)Nc2ccc(Br)cc2)[C@@H](c2ccccc2)[C@@H]1c1ccccc1	-3
O=C(NO)c1cnc(N2CCN(S(=O)(=O)c3ccc4ccccc4c3)CC2)nc1	-70
CCO[C@H]1CN(C(=O)c2ccc3c(c2)OCO3)[C@H]2COC[C@@H]12	-24
CCOc1cccc(OCCN2CCC(C(=O)NC)C2)c1 (stereo not drawn)	1
CC(=O)OCC(=O)[C@H]1CC[C@H]2[C@@H]3CC=C4C[C@@H](O)CC[C@]4(C)[C@H]3CC[C@]12C	-35
Cc1cccc(-n2cc(CN(C)C(C)C(=O)N(C)C)cn2)c1 (stereo not drawn)	5
Cc1cccc(-c2nc(C)c(CCNS(=O)(=O)c3ccc4c(c3)CCCC4)s2)c1	58
CCc1ncc(CN2CCC(O)(c3cccc(C(F)(F)F)c3)CC2)cn1	-1
COc1ccc(C(=O)NCCc2sc(-c3ccc(Cl)cc3)nc2C)c(OC)c1	-70
OC(CCCN1CCCCC1)(c1ccccc1)c1ccccc1	0
C=CCN(CC=C)C(=O)Nc1ccc2nsnc2c1	-81*
